# ChEMBL document CHEMBL3988442, “University of Dundee, Small-Polar-MMV Screening Library” (2021)
# In all, about 48,000 compounds went through this assay and about 13,000 (27%) showed an effect of 50% or more. This is one part of the list.
# Tested on: Wolbachia pipientis
# Test: Anti-Wolbachia Cell-Based Screen
# Assay type: functional
# Parameters: scale not given: in the data most compounds retested in dose-response had high values
# Settings: 5 µM
row,Structure (SMILES),Percent Effect
1,CN(C)CCN1CCOCC2(CCCN(C(=O)c3ccccn3)C2)C1.O=C(O)C(F)(F)F.O=C(O)C(F)(F)F (stereo unspecified),-9.412%
2,COCC(=O)N1CCCC(C(=O)N(C)CCCc2cnn(C)c2)C1 (stereo unspecified),14.99%
3,N#Cc1cc(NC(=O)c2ccsc2)ccc1N1CCC(O)CC1,-1.175%
4,COCCC1(CO)CCCN(Cc2ccncc2)C1 (stereo unspecified),-9.658%
5,CCn1ccnc1C1CCN(C(=O)Nc2ccc(OC)cc2)CC1,-6.796%
6,OCC1CCN(Cc2cc3c(cc2Br)OCCO3)CC1,-6.909%
7,Cc1nc(O)cc(CN2C[C@H](NC(=O)C3CCCC3)[C@@H](C3CC3)C2)n1,0%
8,CCN(C)S(=O)(=O)NCC(O)c1cc2ccccc2s1 (stereo unspecified),-28.91%
9,Cc1cc(NC(=O)CN2CCCC(Cn3cncn3)C2)no1 (stereo unspecified),-8.5%
10,C[C@H]1C(=O)NC[C@H]2CN(Cc3cccc(F)c3)C[C@H]21.O=C(O)C(F)(F)F,100.1%
11,COCC1CCN(CCCc2cn[nH]c2)CC1,0.277%
12,O=C1NCC2(CCCN(C(=O)Nc3cccc(-c4cscn4)c3)CC2)O1 (stereo unspecified),-23.17%
13,CCOCC1CN(CCc2ccccc2)Cc2c1cnn2C (stereo unspecified),9.007%
14,Cn1cccc1C(CNC(=O)COc1ccc(Cl)cc1Cl)N1CCCC1 (stereo unspecified),-0.05475%
15,CC(C)(O)CCc1cccc(C(=O)N2CCC[C@H]2C(N)=O)c1,102.3%
16,CCc1ccc(C(=O)N2CCN(CC(C)O)CC2)o1 (stereo unspecified),-6.937%
17,CCc1nc2n(n1)CC(NCc1ccccc1OCC(=O)NC)CC2 (stereo unspecified),0.2163%
18,Oc1nc(N2CCOCC2)nc2c1CCN(Cc1cccnc1)CC2,-6.583%
19,Cc1nc(CN2CCCC(N(C)CCc3cccs3)C2)no1 (stereo unspecified),6.086%
20,Cc1nsc(NC(=O)NC2CCN(C)CC2)n1,-30.6%
21,Cc1cc(C(=O)N2CCOC[C@H](Oc3cnccn3)C2)c(C(F)(F)F)o1,1.166%
22,N#Cc1ccc(N2CCCC3(CCN(c4cccnc4)CC3)C2)cc1.O=C(O)C(F)(F)F,32.72%

row,Structure (SMILES),Percent Effect
1,Cn1nc(C2CN(C(=O)c3ccncc3)C2)c2nccnc21,104.9%
2,Fc1ccc(CN2CCC(F)(F)C3(CCN(c4cnccn4)C3)C2)cc1.O=C(O)C(F)(F)F.O=C(O)C(F)(F)F (stereo unspecified),95.57%
3,Cc1ccc(S(=O)(=O)NC[C@H]2OC[C@@H](NCc3cccs3)[C@@H]2O)cc1,7.979%
4,Cc1nc(CN2CCCC3(CCN(c4cnn(C)c4)C3=O)C2)cs1.O=C(O)C(F)(F)F (stereo unspecified),93.19%
5,CCN1CCC(NC(=O)CN2CCCC2Cn2cccn2)CC1 (stereo unspecified),18.69%
6,CN(c1ccncn1)C1CC2(CCN(C(=O)CCc3cccs3)C2)C1 (stereo unspecified),-6.442%
7,NC(=O)NC(=O)CCSCc1coc(-c2cccc(Cl)c2)n1,85.07%
8,O=C(c1cnc(Nc2ccccc2)nc1)N1CCC2(CCNCC2)CC1,2.873%
9,Cc1noc([C@@H]2CC[C@@H]3[C@@H](CCN3c3nnc(C)s3)O2)n1.O=C(O)C(F)(F)F,108.3%
10,CC(C(=O)NS(=O)(=O)Cc1cc(-c2ccccc2)no1)C1CC1 (stereo unspecified),-15.76%
11,O=C(NC1CC1)C1CCc2nnc(-c3cccc(C(F)(F)F)c3)n21 (stereo unspecified),107.7%
12,O=c1c2sccc2ncn1CC(O)CN1CCOCC1 (stereo unspecified),7.822%
13,CC(Cn1cccn1)NC(=O)N(C)Cc1ccc(Cl)s1 (stereo unspecified),-9.644%
14,Cc1nc(CN2CCC3(CCN(c4ncc(F)cn4)C3)C2=O)cs1.O=C(O)C(F)(F)F (stereo unspecified),-4.043%
15,Cc1ccc(-c2nc(C(=O)NCC3CCOC3)cs2)cc1 (stereo unspecified),113.2%
16,CC(C)c1nc(C2CCCN2C(=O)c2ccc(N(C)C)nn2)no1 (stereo unspecified),2.138%
17,CC(C)C(C(=O)NC1CC1)n1cnc2cc(F)c(F)cc21 (stereo unspecified),15.81%
18,Cc1noc(C)c1CN(C)C(=O)NC(C)Cc1ccco1 (stereo unspecified),8.322%
19,c1cnn(Cc2ccc(CN3CCC4(CCCNC4)C3)cc2)c1 (stereo unspecified),7.706%
20,COc1ncccc1C(=O)N1CCCC(n2ccnc2C)C1 (stereo unspecified),125.3%
21,O=C(c1ccsc1)N1CCC2(CC1)CCN(S(=O)(=O)C1CC1)CC2,99.84%
22,Cc1c(C(=O)NC(CN2CCCC2=O)c2ccccc2)cnn1C (stereo unspecified),-6.718%

row,Structure (SMILES),Percent Effect
1,O=C(c1ccco1)N1C(CN2CCOCC2)[C@]2(O)CC[C@H]1CC2 (stereo partly specified),107%
2,CSc1nc2cc(C)n(CC(=O)NC(C)C)c2c(=O)n1CC(C)C,0.5328%
3,CCc1nccn1C1CCCN(C(=O)c2cc3nc(C)ccc3o2)C1 (stereo unspecified),-10.67%
4,Cc1cccc(CC(=O)N2CCN(c3nccn3C)CC2)c1.Cl,119.3%
5,COCC(=O)N[C@H](C)c1onc(-c2ccc(Cl)cc2)c1C(=O)O,-3.63%
6,CSCCCNc1ncnc2cccc(F)c12,-37.93%
7,Cc1nc(N2CCC3(CCCN(CC4CC4)C3=O)C2)c2sccc2n1 (stereo unspecified),-31.46%
8,COC(=O)c1ccc2ccn(CC3CCCO3)c(=O)c2c1 (stereo unspecified),-4.095%
9,CC1(C)CN(C(=O)c2cnc(CN3CCCC3)s2)CC[C@]1(C)O,-20.27%
10,NC(=O)COc1ccc(CNC(=O)CN2CCc3ccccc32)cc1,-10.38%
11,NC(=O)c1ccc(N2CCCCC2)c(NC(=O)c2cc(Br)ccc2Cl)c1,10.69%
12,COc1ccc2nc(C[C@@H]3C[C@@H](C(C)C)[C@H](CN(C)C)C=C3C)[nH]c2n1,-3.892%
13,COc1ccccc1-n1nc(CC(C)C)nc1CSc1nnc(N)s1,106.5%
14,CCCn1nc(C)c(CNC(=O)C2COc3c(cccc3OC)C2)c1C (stereo unspecified),-7.419%
15,COc1ccc(OC)c(CN2CCC(c3cc(O)nc(C)n3)C2)c1 (stereo unspecified),99.72%
16,Cc1cccc(NC(=O)N2Cc3c(CN(C)C)nn(C)c3C2)c1,-10.1%
17,Cc1ccc(CN2CCC3(CC2)C(=O)N(CC(C)C)CCN3C)o1.O=C(O)C(F)(F)F.O=C(O)C(F)(F)F,-29.49%
18,CCC1c2ccsc2CCN1C(=O)NCCNc1ncccn1 (stereo unspecified),9.072%
19,Nc1cc(CCC2CN(Cc3ccc4c(c3)OCCO4)CCO2)ccn1 (stereo unspecified),90.24%
20,CCNS(=O)(=O)C1CCN(C(=O)c2c(F)cc(F)cc2F)C1 (stereo unspecified),-5.983%
21,OCCNc1nccc(-c2c[nH]nc2-c2cccnc2)n1,121.3%
22,Cc1nc2c(c(N3CC=CC3)n1)CCN(Cc1ccoc1)CC2,2.971%
